Structures are written as SMILES. In all, about 280,000 compounds went through this assay and about 1,700 (0.61%) were called active. No stated cut-off is given here; in the data, active means inhibition mostly above about 24% (no sharp cut-off); inactive means mostly below about 32%. The sample as a whole holds a higher share of actives than the screen did.

The values below come from PubChem BioAssay AID2071 (Sanford-Burnham Center for Chemical Genomics, 2009).

A short description of this assay: NALP1 inflammasome inhibitors in reconstituted yeast, colorimetric, S. cerevisiae, triplicate retest (AID 2071). Conditions: S. cerevisiae NALP1/ASC/caspase-1 growth, X-gal OD620, 72 h, stronger effect = higher value.

Turning to `CN(C)c1ccc(-c2nnc(-c3cccnc3)o2)cc1`, where the note is “at 10 µM unless noted”, the inhibition was -3.5% (inactive). Still for that read-out and setting: the result for `O=C(NCc1cccc(C(F)(F)F)c1)c1cccc(S(=O)(=O)N2CCN(Cc3ccccc3)CC2)c1` reads 9.8% (inactive); that for `CCn1c(=O)c(C(=O)NCc2ccc3c(c2)OCO3)c(O)c2ccccc21`, 4.6% (inactive).

For `CCS(=O)(=O)c1cc([N+](=O)[O-])c(Sc2ccccc2N)s1`, the inhibition (at 10 µM unless noted) was 6.4% (inactive). On the same count and under the same terms, the result for `Nc1ccccc1SCc1cc([N+](=O)[O-])cc2c1OCOC2` reads 23.8% (active); that for `CC(O)C(NS(=O)(=O)c1ccc(Cl)cc1)C(=O)OCc1cc([N+](=O)[O-])cc2c1OCOC2` (centres undefined), 9.8% (inactive); that for `O=S(=O)(NC1CC1)c1ccc(F)c(F)c1`, 3% (inactive). The same measure, in the same setting: the result for `CN(C)[C@@H]1C(=O)C(C(N)=O)=C(O)[C@@]2(O)C(=O)C3=C(O)c4c(O)ccc(Cl)c4[C@@H](O)[C@H]3C[C@@H]12` reads 136% (active); that for `O=C(N/N=C/c1ccccn1)c1cccc(NC(=O)c2ccc(Cl)cc2)c1`, 8.8% (inactive). On the same count and under the same terms, the result for `S=C(NCCCc1ccccc1)Nc1ccc(Br)cc1` reads 13% (inactive).

For `COc1ccc(C(=O)C2CCCN(C(=O)c3ccc(OC)o3)C2)c(C)c1` (centres undefined), the inhibition (at 10 µM unless noted) is 14.5% (inactive). Still for that read-out and setting: the result for `CCC(=O)Nc1cc(C(F)(F)F)ccc1N1CCCC1` reads 9% (inactive). As to `CC(Sc1nncn1C)C(=O)Nc1cc(C(F)(F)F)ccc1N1CCOCC1` (centres undefined), the inhibition (at 10 µM unless noted) is 6.8% (inactive). On the same count and under the same terms, for `CC(C)CC(=O)Nc1cc(C(F)(F)F)ccc1N1CCOCC1` the value was 39.4% (active); for `CC(=O)c1ccc(NC(=O)c2cc(-c3cccs3)on2)cc1`, 27.2% (inactive). Regarding `CN(C)CCCN(C(=O)c1ccc(S(=O)(=O)N2CCCCCC2)cc1)c1nc2ccc(Br)cc2s1`, the inhibition (at 10 µM unless noted) was 40.2% (active). `CN(C)CCCN(C(=O)c1ccc(S(=O)(=O)N2CCCc3ccccc32)cc1)c1nc2ccc(F)cc2s1`: the inhibition (at 10 µM unless noted) was 33.1% (inactive). Still for that read-out and setting: the result for `CCN(CC)CCN(C(=O)c1ccc(S(=O)(=O)N2CCOCC2)cc1)c1nc2cc3c(cc2s1)OCCO3` reads 6.8% (inactive); that for `O=C(N/N=C/c1ccccc1O)C1CCCC1`, -5.6% (inactive). For `COc1ccc(N(C)S(=O)(=O)c2ccc3c(c2)CC(C)N3C(=O)C2CC2)c(OC)c1` (centres undefined), the inhibition (at 10 µM unless noted) is 10.4% (inactive).

As for `O=C(Nc1ccnc(-c2ccncc2)n1)c1cccs1`, the inhibition (at 10 µM unless noted) is 37.8% (active).

In the case of `O=C(Nc1ccccc1)c1ccc(NC(=O)c2cccs2)cc1`, for the setting “at 10 µM unless noted”, the inhibition is 1.7% (inactive). As to `O=C(Nc1ccc(NC(=O)c2cccs2)cn1)c1ccco1`, for the setting “at 10 µM unless noted”, the inhibition is -12.5% (inactive).

For `CN1C(CC(=O)Nc2ccc(Br)cc2)c2ccccc2CC1(C)C` (centres undefined), for the setting “at 10 µM unless noted”, the inhibition is 34.1% (active). As to `COCC(=O)Nc1ccc(Br)cc1`, the inhibition (at 10 µM unless noted) is -1.1% (inactive). `CN1CCN(NC(=O)Nc2ccc(Br)cc2)CC1`: the inhibition (at 10 µM unless noted) is 9.6% (inactive). Still for that read-out and setting: for `CC(C)Sc1ncnc2c1cnn2-c1ccccc1` the value was 13.3% (inactive). On the same count and under the same terms, the result for `Cc1nonc1NC(=O)c1oc2ccccc2c1C` reads 15.3% (inactive). Turning to `Cc1cccc(N2C(=O)CC(SC(N)=Nc3ccccc3)C2=O)c1` (centres undefined), under “at 10 µM unless noted”, the inhibition was 3% (inactive).

As to `COC(=O)c1ccccc1SC1CC(=O)N(c2cccc(C)c2)C1=O` (centres undefined), the inhibition is 74.7% (active) (at 10 µM) and 89.6% (triplicate retest, at 20 µM).

For `COC(=O)c1cc(C(=O)OC)cc(N2C(=O)CC(N3CCN(c4ccccc4)CC3)C2=O)c1` (centres undefined), where the note is “at 10 µM unless noted”, the inhibition is 9.3% (inactive). Still for that read-out and setting: for `CC(=O)c1ccc(N2Cc3ccccc3C2)cc1` the value was 23% (inactive). With `COC(=O)c1ccc(NC(=O)CSc2nncn2-c2cccnc2)cc1`, the inhibition (at 10 µM unless noted) is 12.6% (inactive). As for `COc1ccc(/C=C2\SC(=S)N(CCCC(=O)NC3CCCC3)C2=O)cc1OC`, the inhibition (at 10 µM unless noted) is 12.9% (inactive).

Regarding `Cc1nc(-c2ccccc2)sc1C(=O)/C=C/N(C)C`, the inhibition (at 10 µM unless noted) is 32.3% (active). The same measure, in the same setting: the result for `CN(C)/C=C/C(=O)c1ccccc1F` reads 27.1% (inactive); that for `Cc1ccc(SCC(=O)c2sc(-c3ccccc3)nc2C)cc1`, 30.2% (inactive). For the compound `CCCc1cc(=O)oc2c(C)c(OCC(=O)Nc3ccccn3)ccc12`, for the setting “at 10 µM unless noted”, the inhibition was 16.1% (inactive). Consider `COc1cc(/C=C/C(=O)N2CCc3ccccc3C2)cc(OC)c1OC`, for which the inhibition (at 10 µM unless noted) was 10.3% (inactive). On to `COc1ccc(OC)c(C(=O)NC(CC(N)=O)c2ccc(N3CCC(N4CCCCC4)CC3)c([N+](=O)[O-])c2)c1` (centres undefined), for which, under “at 10 µM unless noted”, the inhibition is 11.6% (inactive). `Cc1ccc(C)c(S(=O)(=O)n2cnc3ccccc32)c1`: the inhibition (at 10 µM unless noted) is 1.1% (inactive). Take `COc1ccc(S(=O)(=O)n2cnc3ccccc32)c(C)c1`: for the setting “at 10 µM unless noted”, the inhibition was 2.2% (inactive). For `Cc1ccc(S(=O)(=O)n2cnc3ccccc32)c(C)c1`, for the setting “at 10 µM unless noted”, the inhibition is 40.9% (active).

`CC1CN(C(=O)c2cc(COc3c(F)cccc3F)on2)CCN1C` (centres undefined): the inhibition (at 10 µM unless noted) was -3.5% (inactive).

On to `Cc1ccc(CNC(=O)CCS(=O)(=O)c2ccc3c(c2)CC(C)N3C(=O)C2CC2)o1` (centres undefined), for which, where the note is “at 10 µM unless noted”, the inhibition is 20.6% (inactive). For the compound `O=C(NC(=O)c1ccccc1)NC(=O)c1ccccc1`, the inhibition (at 10 µM unless noted) was -6% (inactive). The same measure, in the same setting: for `N#C/C(=C/c1ccc(Cl)cc1)NC(=O)c1ccccc1` the value was 43.3% (active); for `O=C(NCC1CCCO1)/C(=C/c1ccc(Cl)cc1)NC(=O)c1ccccc1` (centres undefined), 22.3% (inactive).

What is called inhibition is the change of the read-out against control, counted positive when it falls.
